According to PubChem BioAssay (NCI):
Compounds without any hit were thinned out: in the full panel of roughly 83,000, 20% have a hit.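 Interpretation: 100, growth as untreated; towards 0, rising growth inhibition; 0, no net growth; 0 to -100, cell death. Compounds scoring below 10 were considered active.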 The source made the active and inactive calls.

Test system: M14 melanoma
Test: NCI-60 one-dose screen, 48 h (100 = growth as untreated, 0 = no growth, -100 = all killed)
Settings: 10 µM unless noted

| Compound | growth |
| --- | --- |
| CC[C@H](C)[C@H]1NC(=O)[C@@H]([C@H](O)C(C)C)NC(=O)[C@@H](C)N(C)C(=O)[C@H](C)N(C)C(=O)[C@H](CC(C)C)NC(=O)[C@H](CC(C)C)N(C)C(=O)[C@H](C)N(C)C1=O | -18.2% (active) |
| IP(CCCSc1n(Cc2ccc3ccccc3c2)c(-c2ccccc2)c(-c2ccccc2)[n+]1Cc1ccc2ccccc2c1)(c1ccccc1)(c1ccccc1)c1ccccc1 | 51.5% (inactive) |
| N/C(=N\OC(=O)CSc1nc2ccccc2s1)c1ccc(Cl)cc1 | 100% (inactive) |
| CC(=O)NC(C)(C)C(=O)N[C@@H](C)C(=O)NC(C)(C)C(=O)N[C@@H](C)C(=O)NC(C)(C)C(=O)N[C@@H](C)C(=O)N[C@@H](CCC(N)=O)C(=O)NC(C)(C)C(=O)N[C@H](C(=O)NC(C)(C)C(=O)NCC(=O)N[C@@H](CC(C)C)C(=O)NC(C)(C)C(=O)N1CCC[C@H]1C(=O)N[C@H](C(=O)NC(C)(C)C(=O)NC(C)(C)C(=O)N[C@@H](CCC(N)=O)C(=O)N[C@@H](CCC(N)=O)C(=O)N[C@H](CO)CC1CCCCC1)C(C)C)C(C)C | 4.76% [5 µM] (active) |
| CCOC(=O)C1=C(C)Nc2nnc(Nc3ccccc3)n2C1c1ccccc1 (configuration not stated) | 100% (inactive) |
| COc1cc(OC)c(S(N)(=O)=O)cc1C(=O)/C=C/c1ccccc1 | 45.9% (inactive) |
| CCOC(=O)/C(F)=C/C1CC1C1CCCCC1 (configuration not stated) | 98.9% (inactive) |
